Data on 91 molecules can be found in PubChem BioAssay AID868 (SRMLSC, 2007).

In all, about 190,000 compounds went through this assay and about 3,500 (1.8%) were called active. Many of the other results were omitted from the sample, so actives are more common in it than they were. A number with no mark means an inactive call.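 Rule for the calls: active = inhibition above a set limit, 3 SD over mean compound inhibition (cut at about 8.4% in these data); inactive = the rest.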

This assay in a line: RAM signaling blockers in budding yeast – dse1pr::URA3 reporter, 5-FOA selection, primary screen (AID 868).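 Note: 0% = DMSO-only wells with no growth and 100% = 10 µM 1-NA-PP1 full growth.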 The settings on record: S. cerevisiae dse1pr::URA3 reporter, 5-FOA growth OD615, 2 d; at 50 µM; hits give high values; analog-sensitive cbk1-as2 kinase mutant strain.
As usually defined, the inhibition is the change of the read-out against control, counted positive when it falls. Take `CCSc1nnc(-c2cc3c(s2)-c2ccccc2CC3)o1`: the inhibition was 2.39%.

Regarding `COCCCNC(=O)/C=C/c1ccc(OCc2c(F)cccc2Cl)cc1`, the inhibition is 0.89%.

With `C/C(CC(=O)N1CCN(C=O)CC1)=N\NC(=O)c1ccc(Br)cc1`, the inhibition is 2.35%.

For `CCOc1cc(NS(=O)(=O)c2ccc(OC)cc2)c(OCC)cc1NC(C)=O`, the inhibition was 3.5%.

With `O=C(O)CSc1nnc(-c2ccc3c(c2)OCO3)n1-c1ccccc1`, the inhibition is 3.54%.

Take `O=C1Cc2ccccc2Sc2ccc(Cl)cc21`: the inhibition is 9.58% (active).

Take `CC1CCCCC1NC(=O)CN1CCC(O)(c2ccc3c(c2)OCO3)CC1` (stereo unspecified): the inhibition is 0.68%.

For `Clc1ccc2nc(CSc3ccccc3)cn2c1`, the inhibition was 0.13%.

With `Cc1csc(NC(=O)c2ccc(-c3ccc(Cl)cc3Cl)o2)n1`, the inhibition is 0.54%.

`COc1cc(/C=C(\C#N)C(=O)Nc2ccc3ccccc3c2)c([N+](=O)[O-])cc1OC`: the inhibition is -0.51%.

Regarding `COCCNC(=O)NC(=O)COC(=O)C1(c2ccc(Cl)cc2)CC1`, the inhibition is 0.14%.

With `Nc1ncnc(Nc2cccc(Cl)c2Cl)n1`, the inhibition was 0.27%.

Turning to `CCN(CC)Cc1nc2sc(C)c(C)c2c(=O)[nH]1`, the inhibition is 2.28%.

As to `CC1CCN(C(=S)c2ccc(-c3ccc(Cl)cc3Cl)o2)CC1`, the inhibition was 15.1% (active).

Consider `CN1CCN(c2ccc(NC(=O)COc3ccc(Cl)cc3Cl)cc2)CC1`, for which the inhibition was 1.03%.

In the case of `C=CCn1c(SCn2nnc3ccccc3c2=O)nnc1-c1ccc(Cl)cc1`, the inhibition was 1.52%.

Turning to `COc1ccccc1NC(=O)CN1CCN(S(=O)(=O)c2ccc(Br)cc2)CC1`, the inhibition was 0.23%.

With `O=C(Nc1ccnc(-c2ccncc2)n1)c1cccs1`, the inhibition was -0.85%.

In the case of `COc1ccc(C(=O)COC(=O)c2ccc3ccccc3n2)cc1`, the inhibition is -0.53%.

With `CCCCC(=O)Nc1cc(C)c2c(=O)oc3ccccc3c2n1`, the inhibition is 7.85%.

For the molecule `COc1cc(C=O)c(Br)cc1OCC(=O)NCc1ccccc1`, the inhibition was 3.38%.

Turning to `O=C(OCC(=O)c1cccs1)C1=COCCO1`, the inhibition was 0.33%.

With `Cc1sc2nc(CSCC(=O)Nc3c(Cl)cccc3Cl)[nH]c(=O)c2c1C`, the inhibition was 4.58%.

Consider `COc1ccc(N2CCN(C(=O)/C(C#N)=C/c3ccccc3)CC2)cc1`, for which the inhibition is 8.69% (active).

For `Cc1ccc2[nH]cc(CCCN3C(=O)c4ccccc4C3=O)c2c1`, the inhibition was 8.46% (active).

As to `Cc1ccc(C2C3=C(Nc4[nH]n(-c5ccccc5)c(=O)c42)c2ccccc2C3=O)cc1` (stereo unspecified), the inhibition is 4.88%.

In the case of `COc1ccc(Cl)cc1C(=O)NNC(=S)NC1CCCC1`, the inhibition is 0%.

With `Cc1c(C=O)n(C)n(-c2ccccc2)c1=O`, the inhibition was 2.38%.

As to `C=CCn1c(N)c(S(=O)(=O)c2cccs2)c2nc3ccccc3nc21`, the inhibition is 1.69%.

As for `CC1CCN(c2ccc([N+](=O)[O-])cc2C(N)=O)CC1`, the inhibition is 1.09%.

Consider `Cc1cccc(NC(=S)N2CCCC(c3nc4ccccc4[nH]3)C2)c1` (stereo unspecified), for which the inhibition was 1.53%.

As to `O=C1c2ccccc2C(=O)N1CCC(O)C[N+](=O)[O-]` (stereo unspecified), the inhibition was 1.77%.

With `COc1ccc(C(=O)/C=C/c2ccc(OC3CSC3)cc2)cc1`, the inhibition was 9.21% (active).

Turning to `OC1CSc2nc3ccccc3n2C1` (stereo unspecified), the inhibition was 0%.

With `COc1ccc(CCNC2=C(Cl)C(=O)N(Cc3ccccc3)C2=O)cc1OC`, the inhibition is 8.57% (active).

Turning to `Cc1nn(-c2ccccc2)c(C)c1/C=N/NC(=O)CSc1nc2ccccc2c(=O)n1-c1ccccc1`, the inhibition was 2.56%.

Turning to `CCC1C/C(=C/c2cccs2)C(=O)/C(=C/c2cccs2)C1` (stereo unspecified), the inhibition is 14.8% (active).

On to `O=C(COC(=O)c1ccccc1C(=O)N1CCN(c2ccccc2)CC1)NCc1ccccc1`, for which the inhibition was 1.15%.

Regarding `O=c1oc(/C=C/c2ccccc2)nc2ccccc12`, the inhibition is 1.38%.

Take `O=C(NCc1cccs1)C(=O)NCC1OCCCN1S(=O)(=O)c1ccc(F)cc1` (stereo unspecified): the inhibition was 3.25%.

Take `COc1ccccc1CNC(=O)CCn1c(=O)sc2ccccc21`: the inhibition was 8.77% (active).

As to `CCC1=C/C(=C\c2ccc3c(c2)OCO3)C(=O)S1`, the inhibition was 5.39%.

Take `Cc1cccc(N2CCN(C(=O)c3cnn4c(C(F)F)cc(-c5ccccc5)nc34)CC2)c1C`: the inhibition was 12.1% (active).

For `Cc1cccc(Oc2c([N+](=O)[O-])c(=O)n(C)c3ccccc23)c1`, the inhibition was 2.19%.

Regarding `Brc1ccc(C2=CC(c3ccco3)n3ncnc3N2)cc1` (stereo unspecified), the inhibition is 0.23%.

Consider `COc1ccc(/C=C/C(=O)c2cc(Br)ccc(=O)c2O)cc1`, for which the inhibition is 1.75%.

In the case of `CCN(CC)C(=O)C(=O)Nc1cccc(Br)c1`, the inhibition is 1.63%.

Take `NS(=O)(=O)c1cccc(NC(=O)CSc2nc3ccccc3n2-c2ccccc2)c1`: the inhibition was 6.21%.

On to `COc1ccc(Sc2nc(-c3ccccc3)ncc2OC)cc1`, for which the inhibition was 4.55%.

For `O=C(NC(=S)Nc1ccc(NC(=O)c2cccs2)cc1)c1ccc([N+](=O)[O-])cc1`, the inhibition is 2.93%.

In the case of `O=C(OCc1nnc(-c2ccccc2)o1)c1ccc2c(c1)C(=O)N(CCc1ccccc1)C2=O`, the inhibition is 4.12%.

For the molecule `CCOc1cc(/C=C2/C(=N)N3OC(C)=CC3=NC2=O)ccc1OC`, the inhibition was 4.09%.

Consider `Cc1c(C(=O)NCCN2C(=O)S/C(=C\c3cccs3)C2=O)cccc1[N+](=O)[O-]`, for which the inhibition is 2.49%.

On to `Cc1ccc(C(=O)/C=C/c2c(C)nn(-c3ccccc3)c2Cl)cc1`, for which the inhibition was 14.1% (active).

For `N#CC(=C1CCCC1)c1nc(-c2ccc(Cl)cc2)cs1`, the inhibition is 9.11% (active).

Turning to `COc1cc(/C=N/NC(=S)Nc2cccnc2)cc(OC)c1O`, the inhibition is 0.73%.

As for `Cc1cc(C)cc(NS(=O)(=O)c2ccc(Oc3ncc(C(F)(F)F)cc3Cl)cc2)c1`, the inhibition was 10.7% (active).

With `COc1ccc(/C=C(\NC(=O)c2ccc(OCC(C)C)cc2)C(=O)OCc2ccco2)cc1`, the inhibition was 11.7% (active).

Take `COCCNC(=S)N1CCC(NC(=O)C23CC4CC(CC(C4)C2)C3)CC1`: the inhibition is -0.25%.

Consider `COc1ccc(/C=C2/C(=O)OCc3cc(OC)c(OC)cc32)c(OC)c1`, for which the inhibition is 7.31%.

For the molecule `CCOC(=O)C/C(C)=N\Nc1ccc([N+](=O)[O-])cc1[N+](=O)[O-]`, the inhibition is 0%.

As to `COc1ccc2[nH]c(C)c(CCN(Cc3cccs3)C(=S)Nc3ccccc3OC)c2c1`, the inhibition is 2.4%.

Consider `Cc1c(N=Nc2ccc(N(C)C)cc2)c(=O)n(-c2ccccc2)n1C`, for which the inhibition was 25.4% (active).

For `O=C(CSc1ccccc1)Nc1ccc(NC(=O)c2ccco2)cc1`, the inhibition is 3.77%.

As to `CCCn1c(=O)c2c(C(F)(F)F)cc(-c3cccs3)nc2n(CCC)c1=O`, the inhibition is 2.68%.

Consider `Cc1ccc(-n2c(SCC(=O)N/N=C/C=C/c3ccccc3[N+](=O)[O-])nc3ccccc3c2=O)cc1`, for which the inhibition was 10.3% (active).

For the molecule `COc1ccc(NC(=O)/C(C#N)=C\c2cc(OC)c(OCc3ccc(C(=O)O)cc3)cc2Br)cc1`, the inhibition is 8.75% (active).

Consider `COc1cc(N2C(=O)c3ccccc3C2=O)c(Cl)cc1C(=O)OCC(=O)N1CCOCC1`, for which the inhibition is 0.61%.

`FC(F)(F)c1cnc(Oc2ccccc2-c2nnc(-c3ccc(Cl)cc3)o2)c(Cl)c1`: the inhibition was 4.37%.

On to `Cc1ccc(N=Cc2c(O)cc(C)oc2=O)c(C)c1`, for which the inhibition was 0.38%.

Turning to `O=C(COC(=O)CCCNC(=O)c1ccc(Cl)cc1)Nc1cc(Cl)ccc1Cl`, the inhibition is 14.2% (active).

For `Cc1ccc(-c2csc3nnc(SCC(=O)NCc4ccco4)n23)cc1`, the inhibition was 0.13%.

Turning to `CC1CCN(C(=S)c2cccc(O)c2)CC1`, the inhibition is 0.5%.

On to `CCN1CCN(C(=O)CN(C)S(=O)(=O)c2ccc3ccccc3c2)CC1`, for which the inhibition is 1.12%.

Take `NC1=NC2(CCCCC2)N(c2ccc(F)cc2F)C(N)=N1`: the inhibition was 0.5%.

Turning to `CCOC(=O)c1c(NC(=O)CNC2CCCc3ccccc32)sc(C(N)=O)c1C` (stereo unspecified), the inhibition was 3.87%.

For `O=[N+]([O-])c1cc(S(=O)(=O)CCCN2CCOCC2)ccc1F`, the inhibition was -0.13%.

On to `O=C(CSc1ccccc1)Nc1nnc(/C=C/c2ccccc2)s1`, for which the inhibition is 3.72%.

`O=C1/C(=C/c2cccs2)CCC1C1CCCC1` (stereo unspecified): the inhibition was 2.26%.

As to `COc1ccccc1Nc1ncnc2c1oc1ccccc12`, the inhibition is 5%.

In the case of `O=C(CCCN1C(=O)/C(=C\c2ccco2)SC1=S)Nc1cccc2ccccc12`, the inhibition was 4.94%.

Regarding `CCN(CC(=O)NCc1cccs1)C(=O)c1ccccc1F`, the inhibition is 1.03%.

Take `Cc1ccc(-n2c(O)c(C=Nc3ccc(S(=O)(=O)Nc4ncccn4)cc3)c3ccccc3c2=O)cc1C`: the inhibition was 7.54%.

Regarding `CCOc1cc(/C=N/O)cc(Br)c1OC`, the inhibition was 0.34%.

For `S=C1Nc2cc(Cl)ccc2Sc2ccccc21`, the inhibition is 0%.

Regarding `CCO/N=C(/C)c1c(O)cc(-c2ccccc2)n(-c2ccccc2)c1=O`, the inhibition was 4.11%.

As to `COC(=O)Cn1c(=NC(=O)c2cc(OC)c(OC)c(OC)c2)sc2cc(OC)ccc21`, the inhibition is 5.03%.

Turning to `CCOc1ccc(-n2c(O)c(/C=N/Nc3nc(C)cc(C)n3)c3ccccc3c2=O)cc1`, the inhibition was 3.13%.

On to `O=C(CN1CCN(S(=O)(=O)c2ccc(Br)cc2)CC1)Nc1ccccc1C(=O)c1ccccc1`, for which the inhibition was 3.25%.

For the molecule `Cc1ccc(S(=O)(=O)NNC(=O)Nc2cccc3ccccc23)cc1`, the inhibition was 8.69% (active).

On to `O=C(CCC1CCCN(Cc2ccc(O)c(Cl)c2)C1)NCc1ccccc1F` (stereo unspecified), for which the inhibition was 1.23%.
